Source: PubChem BioAssay (National Center for Advancing Translational Sciences (NCATS))
HEK293 tox – cytotoxicity counter-screen for GLP-1 receptor inverse agonists. HEK293 cAMP-luciferase reporter cells, luminescence, 24 h. Potency, µM (series often up to 38.3 µM), actives largely listed as inhibitors. 410,000 compounds, 0.13% hits. AID 624418;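 note: loss of luciferase light is scored as toxicity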
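MLSMR compounds, 24 hr on cells at 37 deg C/5% CO2; luminescence after luciferase reagent (12 min RT). Inhibition counted as the undesired cytotoxic outcome.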
PTHR1 agonist – agonists of human PTHR1 parathyroid hormone receptor; Potency, µM (doses to about 115 µM), hits mostly activators; AID 743266; HEK293 GP2 PTHR1 cells, GloSensor cAMP luminescence, 1 h; 410,000 compounds, 0.075% hits; note: nearly all actives have a fitted effect of over 55% in size
Target sequence (Q03431 whole entry, looked up): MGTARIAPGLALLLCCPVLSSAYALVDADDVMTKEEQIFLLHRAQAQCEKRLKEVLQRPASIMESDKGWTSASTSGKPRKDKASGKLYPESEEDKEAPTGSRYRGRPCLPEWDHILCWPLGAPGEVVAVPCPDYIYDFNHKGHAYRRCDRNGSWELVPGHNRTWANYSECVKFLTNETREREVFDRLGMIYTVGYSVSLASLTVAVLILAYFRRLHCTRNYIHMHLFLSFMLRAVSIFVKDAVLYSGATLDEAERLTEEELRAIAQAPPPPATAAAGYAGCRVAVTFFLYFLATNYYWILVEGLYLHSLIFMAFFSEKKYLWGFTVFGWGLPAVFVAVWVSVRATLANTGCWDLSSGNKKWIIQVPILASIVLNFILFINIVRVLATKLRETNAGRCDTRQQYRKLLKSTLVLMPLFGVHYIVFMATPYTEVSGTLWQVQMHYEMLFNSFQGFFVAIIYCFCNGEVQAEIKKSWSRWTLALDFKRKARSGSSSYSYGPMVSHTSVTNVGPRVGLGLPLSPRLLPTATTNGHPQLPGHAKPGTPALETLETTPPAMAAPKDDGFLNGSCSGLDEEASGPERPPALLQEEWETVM
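HEK-293-derived GP2 cells expressing PTHR1 and a GloSensor cAMP reporter, 3,000/well, plated overnight, given luciferin plus IBMX (each 0.5 mM as added) for 1 h at 37 °C, then compound for 1 h at 37 °C. Luminescence was read after 15 min at room temperature.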
TRPML1 ag – agonists of human TRPML1 channel | Q9GZU1 | TRPML1-expressing cells, Ca2+ dye fluorescence, FDSS | activation, % (test concentration not listed) | 410,000 compounds, 0.12% hits | AID 624414; in the data active = activation above about 50%; inconclusive = mostly about 30% to 49%
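In this qHTS format, compounds were pin-transferred onto Ca8-dye-loaded TRPML1-DL cells induced with Tet overnight, and intracellular Ca2+ fluorescence was recorded kinetically for 110 s after a 10 s baseline. A subsequent 4uM final 54-4 (EC80) addition followed by a second 110 s read served as the antagonist phase.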
TRHR agonist – activates the human TRH receptor; TRHR cells, calcium flux fluo-8, FDSS agonist mode; activation, % at 2 µM; 360,000 compounds, 0.18% hits; AID 493084; in the data active = activation above about 30%
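Read-out: compound-evoked intracellular calcium rise in TRHR cells, fluo-8 dye, kinetic FDSS fluorescence at 1 s/cycle following a 10-cycle baseline. Cells cultured overnight before dye loading (30 min–1.5 h, RT).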
TRPML1 inh – human mucolipin-1 channel inhibition; activity change, negative = inhibition, % (test concentration not listed); Q9GZU1; 390,000 compounds, 0.02% hits; AID 624415; TRPML1-inducible cells, Ca2+ dye fluorescence, FDSS; stronger effect = lower value; inhibition of EC80 agonist-evoked calcium signal; in the data active = activity change below about -50%; inconclusive = between about -30% and that limit;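 note: stimulus is agonist 54-4 at its EC80 concentration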
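TRPML1-DL cells, Tet-induced overnight (~16 h, 37 °C) at 1,500 cells/well, were loaded with Ca8 no-wash dye plus quencher for 45-90 min at room temperature. Compounds were pinned during FDSS kinetic reading; agonist 54-4 at EC80 (4 uM final) then added.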
TRHR PAM – TRH receptor (human) allosteric enhancement; enhancement, % at 2 µM; TRHR cells, fluo-8 calcium fluorescence, EC20 TRH enhancement; 360,000 compounds, 0.66% hits; AID 493056; in the data active = enhancement above about 30%
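Enhancer read-out: after compound pinning and an initial kinetic agonist-mode read, an EC20 of TRH (10 nM final) was injected and fluo-8 calcium signal (Ex 480/Em 530) followed at 1 s/cycle for 100 cycles in TRHR-expressing cells.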
Of the large screens only hits and unclear results are named; the others gave an inactive call. An excerpt weighted towards active compounds, which were near 0.93% of everything screened. Unless noted, calls come from the whole dose curve; as a rule, active = well fitted curve in the direction sought with a large enough effect; inconclusive = small, poorly fitted or top-dose-only effect, or another doubt; inactive = no such curve, though single readings can be large; an effect the other way counts as inactive or inconclusive.

CC1=C(C(=O)OCc2ccccc2)N2C(=O)[C@@H](NC(=O)OCc3ccccc3)[C@H]2SC1	none (no result: HEK293 tox, PTHR1 agonist, TRHR agonist, TRPML1 inh, TRHR PAM)
CN(C)c1ccc(/C=C2\C=Cc3ccccc32)c(Cl)c1	none (no result: HEK293 tox, PTHR1 agonist, TRHR agonist, TRPML1 inh, TRHR PAM)
CC1C/C(=C/c2ccccn2)C(=O)/C(=C/c2ccccn2)C1 (centres undefined)	HEK293 tox 4.47µM
Fc1ccccc1OCCn1c(=S)[nH]c2ccccc21	HEK293 tox inconclusive, TRHR PAM 37.3
Cc1nn(CCCC(=O)NCc2ccc(F)cc2)c(C)c1[N+](=O)[O-]	TRHR PAM 30.4
CC(=O)c1cccc(NC(=O)Nc2nc(C)cc(C)n2)c1	TRHR PAM 32.9
CC(C)OC(=O)c1ccc(COC(=O)c2cccc(-c3nnc(-c4ccccc4)o3)c2)cc1	none
O=C1C=CC2(O[C@H](c3ccccc3)[C@@H](c3ccccc3)O2)[C@H](Sc2ccccc2O)C1	HEK293 tox 4.47µM (no result: TRHR agonist, TRHR PAM)
COc1ccc(C(=O)Nc2cccc(-c3ccc(N4CCOCC4)nn3)c2)cc1	TRHR PAM 37.2
COC(=O)C1CCN(C(=O)COC(=O)Cc2c[nH]c3ccccc23)CC1	TRHR PAM 37.1
COc1ccc(Cl)cc1S(=O)(=O)Nc1cccc(-c2ccc(N3CCOCC3)nn2)c1	TRHR PAM 32.1
CC(=O)c1cccc(NC(=O)Nc2ccccc2)c1	none
COc1cc2c(NC3CCN(C)CC3)nc(N3CCCN(C)CC3)nc2cc1OCCCCCCN(C)C	none (no result: HEK293 tox, PTHR1 agonist, TRHR agonist, TRPML1 inh, TRHR PAM)
O=C(COC(=O)c1ccc(C(F)(F)F)cc1)NC(=O)C1CCCCC1	none (no result: HEK293 tox, PTHR1 agonist, TRHR agonist, TRPML1 inh, TRHR PAM)
Cc1[nH]nc2c1-c1nc3ccccc3nc1C(C)(C)C2	PTHR1 agonist 28.2µM
Cc1ccc(C2C3=C(CCCC3=O)OC3=C2C(=O)CCC3)cc1	TRHR PAM 39.9
CC(=O)Nc1cccc(C(=O)NCc2ccc3c(c2)CCN3C(C)=O)c1	none
Cc1nn(CCCC(=O)Nc2cnn(Cc3ccc(F)cc3)c2)c(C)c1[N+](=O)[O-]	none
CC(C)NC(=O)COC(=O)c1ccccc1OCC(=O)Nc1ccc(Br)cc1	none (no result: HEK293 tox, PTHR1 agonist, TRHR agonist, TRPML1 inh, TRHR PAM)
CC/C(=N\NC(=O)c1csc(C)c1C)c1cccs1	none
N#CC(c1ccc(Cl)cc1)c1ccc2c(C(F)(F)F)cc(C(F)(F)F)nc2n1 (centres undefined)	HEK293 tox 7.94µM
COc1ccc(C(=O)NCCc2csc(-c3ccc(Cl)cc3)n2)c(OC)c1	TRHR PAM 36.4
COc1cc(OC)cc(C(=O)Nc2cccc(-c3ccc(N4CCOCC4)nn3)c2)c1	none
Clc1ccc(/C=C/c2ccc3ccccc3n2)cc1Cl	none (no result: HEK293 tox, PTHR1 agonist, TRHR agonist, TRPML1 inh, TRHR PAM)
Cc1[nH]c2ccccc2c1/C=C/c1ccnc2ccccc12	none (no result: HEK293 tox, PTHR1 agonist, TRHR agonist, TRPML1 inh, TRHR PAM)
CN(CCc1ccccc1)C(c1cc2ccccc2o1)c1nnnn1C(C)(C)C (centres undefined)	TRPML1 ag 69.8 (no result: TRHR agonist, TRPML1 inh, TRHR PAM)
O=S(=O)(c1ccc(C(F)(F)F)cc1)N1CCN(S(=O)(=O)c2ccc3c(c2)OCCO3)CC1	none (no result: HEK293 tox, PTHR1 agonist, TRPML1 ag, TRPML1 inh)
CCCCc1c(C)nn(-c2nnc3c4ccccc4n(CC)c3n2)c1C	HEK293 tox 10µM
O=C(Nc1cc(C(F)(F)F)ccc1Cl)C(O)Cc1ccccc1 (centres undefined)	none (no result: HEK293 tox, PTHR1 agonist, TRPML1 ag, TRPML1 inh)
CCN(CC)S(=O)(=O)c1cc(C(=O)Nc2ccccc2C(=O)O)ccc1OC	TRHR PAM 38.9
O=C(Cc1ccc(Cl)cc1)Oc1cccc2cccnc12	HEK293 tox 2.51µM, PTHR1 agonist inconclusive
C#CCN1C(=O)S/C(=C\c2ccc(-c3ccc(Cl)c(C(=O)O)c3)o2)C1=O	TRHR PAM 31.6 (no result: TRPML1 ag, TRPML1 inh)
CC(C)OC(=O)c1cccc(-c2ccc(C=O)o2)c1	TRHR PAM 35.5
Cc1cc2c(s1)c1cnn(Cc3ccc(-n4cncn4)cc3)c(=O)c1n2C	none (no result: HEK293 tox, PTHR1 agonist, TRPML1 ag, TRPML1 inh)
CCCN1CCC(=O)N(CCSc2ccc(Br)cc2)CC1	none (no result: HEK293 tox, PTHR1 agonist, TRHR agonist, TRHR PAM)
Cc1ccccc1OCCn1c(=S)[nH]c2ccccc21	HEK293 tox inconclusive
CC(C)(C)C1C/C(=C/c2ccccn2)C(=O)/C(=C/c2ccccn2)C1 (centres undefined)	HEK293 tox inconclusive (no result: TRPML1 ag, TRPML1 inh)
